According to PMC12529666, “Dysregulation of AGO2-miRNA dynamics underlies the AGO2-associated Lessel–Kreienkamp syndrome”:

B1: ACGCTTTA (ssRNA)
RNA 1: GAGUUCUACAGUCCGACGAUCCCAACACGCUUUACACCUGGAAUUCUCGGGUGCCAA
RNA 2: UGGAGUGUGACAAUGGUGUUUG
DNA 1: GATCGTCGGACTGTAGAACTC
DNA 2: TTGGCACCCGAGAATTCCA
modifications: constant regions annealed to DNA blockers; guide miR-122 5' phosphate
B2: ATATCCCG (ssRNA)
RNA 1: GAGUUCUACAGUCCGACGAUCCCAACAUAUCCCGCACCUGGAAUUCUCGGGUGCCAA
RNA 2: UGGAGUGUGACAAUGGUGUUUG
DNA 1: GATCGTCGGACTGTAGAACTC
DNA 2: TTGGCACCCGAGAATTCCA
modifications: constant regions annealed to DNA blockers; guide miR-122 5' phosphate
B3: GCACTTCG (ssRNA)
RNA 1: GAGUUCUACAGUCCGACGAUCCCAACGCACUUCGCACCUGGAAUUCUCGGGUGCCAA
RNA 2: UGGAGUGUGACAAUGGUGUUUG
DNA 1: GATCGTCGGACTGTAGAACTC
DNA 2: TTGGCACCCGAGAATTCCA
modifications: constant regions annealed to DNA blockers; guide miR-122 5' phosphate
B4: GTGCCCTG (ssRNA)
RNA 1: GAGUUCUACAGUCCGACGAUCCCAACGUGCCCUGCACCUGGAAUUCUCGGGUGCCAA
RNA 2: UGGAGUGUGACAAUGGUGUUUG
DNA 1: GATCGTCGGACTGTAGAACTC
DNA 2: TTGGCACCCGAGAATTCCA
modifications: constant regions annealed to DNA blockers; guide miR-122 5' phosphate
B5: GCATTCCG (ssRNA)
RNA 1: GAGUUCUACAGUCCGACGAUCCCAACGCAUUCCGCACCUGGAAUUCUCGGGUGCCAA
RNA 2: UGGAGUGUGACAAUGGUGUUUG
DNA 1: GATCGTCGGACTGTAGAACTC
DNA 2: TTGGCACCCGAGAATTCCA
modifications: constant regions annealed to DNA blockers; guide miR-122 5' phosphate
B6: GCGCTTCG (ssRNA)
RNA 1: GAGUUCUACAGUCCGACGAUCCCAACGCGCUUCGCACCUGGAAUUCUCGGGUGCCAA
RNA 2: UGGAGUGUGACAAUGGUGUUUG
DNA 1: GATCGTCGGACTGTAGAACTC
DNA 2: TTGGCACCCGAGAATTCCA
modifications: constant regions annealed to DNA blockers; guide miR-122 5' phosphate
B7: GCGTCTTG (ssRNA)
RNA 1: GAGUUCUACAGUCCGACGAUCCCAACGCGUCUUGCACCUGGAAUUCUCGGGUGCCAA
RNA 2: UGGAGUGUGACAAUGGUGUUUG
DNA 1: GATCGTCGGACTGTAGAACTC
DNA 2: TTGGCACCCGAGAATTCCA
modifications: constant regions annealed to DNA blockers; guide miR-122 5' phosphate
B8: ATGTTCTA (ssRNA)
RNA 1: GAGUUCUACAGUCCGACGAUCCCAACAUGUUCUACACCUGGAAUUCUCGGGUGCCAA
RNA 2: UGGAGUGUGACAAUGGUGUUUG
DNA 1: GATCGTCGGACTGTAGAACTC
DNA 2: TTGGCACCCGAGAATTCCA
modifications: constant regions annealed to DNA blockers; guide miR-122 5' phosphate
B9: GTATCCTG (ssRNA)
RNA 1: GAGUUCUACAGUCCGACGAUCCCAACGUAUCCUGCACCUGGAAUUCUCGGGUGCCAA
RNA 2: UGGAGUGUGACAAUGGUGUUUG
DNA 1: GATCGTCGGACTGTAGAACTC
DNA 2: TTGGCACCCGAGAATTCCA
modifications: constant regions annealed to DNA blockers; guide miR-122 5' phosphate
B10: GTGTTCCG (ssRNA)
RNA 1: GAGUUCUACAGUCCGACGAUCCCAACGUGUUCCGCACCUGGAAUUCUCGGGUGCCAA
RNA 2: UGGAGUGUGACAAUGGUGUUUG
DNA 1: GATCGTCGGACTGTAGAACTC
DNA 2: TTGGCACCCGAGAATTCCA
modifications: constant regions annealed to DNA blockers; guide miR-122 5' phosphate
B11: GCGTTCTG (ssRNA)
RNA 1: GAGUUCUACAGUCCGACGAUCCCAACGCGUUCUGCACCUGGAAUUCUCGGGUGCCAA
RNA 2: UGGAGUGUGACAAUGGUGUUUG
DNA 1: GATCGTCGGACTGTAGAACTC
DNA 2: TTGGCACCCGAGAATTCCA
modifications: constant regions annealed to DNA blockers; guide miR-122 5' phosphate
B12: ACATCTCG (ssRNA)
RNA 1: GAGUUCUACAGUCCGACGAUCCCAACACAUCUCGCACCUGGAAUUCUCGGGUGCCAA
RNA 2: UGGAGUGUGACAAUGGUGUUUG
DNA 1: GATCGTCGGACTGTAGAACTC
DNA 2: TTGGCACCCGAGAATTCCA
modifications: constant regions annealed to DNA blockers; guide miR-122 5' phosphate
B13: ACGCCCCG (ssRNA)
RNA 1: GAGUUCUACAGUCCGACGAUCCCAACACGCCCCGCACCUGGAAUUCUCGGGUGCCAA
RNA 2: UGGAGUGUGACAAUGGUGUUUG
DNA 1: GATCGTCGGACTGTAGAACTC
DNA 2: TTGGCACCCGAGAATTCCA
modifications: constant regions annealed to DNA blockers; guide miR-122 5' phosphate
B14: ATATCCTG (ssRNA)
RNA 1: GAGUUCUACAGUCCGACGAUCCCAACAUAUCCUGCACCUGGAAUUCUCGGGUGCCAA
RNA 2: UGGAGUGUGACAAUGGUGUUUG
DNA 1: GATCGTCGGACTGTAGAACTC
DNA 2: TTGGCACCCGAGAATTCCA
modifications: constant regions annealed to DNA blockers; guide miR-122 5' phosphate
B15: ATATTTTG (ssRNA)
RNA 1: GAGUUCUACAGUCCGACGAUCCCAACAUAUUUUGCACCUGGAAUUCUCGGGUGCCAA
RNA 2: UGGAGUGUGACAAUGGUGUUUG
DNA 1: GATCGTCGGACTGTAGAACTC
DNA 2: TTGGCACCCGAGAATTCCA
modifications: constant regions annealed to DNA blockers; guide miR-122 5' phosphate
B16: GCGTCTCG (ssRNA)
RNA 1: GAGUUCUACAGUCCGACGAUCCCAACGCGUCUCGCACCUGGAAUUCUCGGGUGCCAA
RNA 2: UGGAGUGUGACAAUGGUGUUUG
DNA 1: GATCGTCGGACTGTAGAACTC
DNA 2: TTGGCACCCGAGAATTCCA
modifications: constant regions annealed to DNA blockers; guide miR-122 5' phosphate
B17: GTGTTCTG (ssRNA)
RNA 1: GAGUUCUACAGUCCGACGAUCCCAACGUGUUCUGCACCUGGAAUUCUCGGGUGCCAA
RNA 2: UGGAGUGUGACAAUGGUGUUUG
DNA 1: GATCGTCGGACTGTAGAACTC
DNA 2: TTGGCACCCGAGAATTCCA
modifications: constant regions annealed to DNA blockers; guide miR-122 5' phosphate
B18: GCGTTTTG (ssRNA)
RNA 1: GAGUUCUACAGUCCGACGAUCCCAACGCGUUUUGCACCUGGAAUUCUCGGGUGCCAA
RNA 2: UGGAGUGUGACAAUGGUGUUUG
DNA 1: GATCGTCGGACTGTAGAACTC
DNA 2: TTGGCACCCGAGAATTCCA
modifications: constant regions annealed to DNA blockers; guide miR-122 5' phosphate
B19: ATGCCCTG (ssRNA)
RNA 1: GAGUUCUACAGUCCGACGAUCCCAACAUGCCCUGCACCUGGAAUUCUCGGGUGCCAA
RNA 2: UGGAGUGUGACAAUGGUGUUUG
DNA 1: GATCGTCGGACTGTAGAACTC
DNA 2: TTGGCACCCGAGAATTCCA
modifications: constant regions annealed to DNA blockers; guide miR-122 5' phosphate
B20: ATGTCTTG (ssRNA)
RNA 1: GAGUUCUACAGUCCGACGAUCCCAACAUGUCUUGCACCUGGAAUUCUCGGGUGCCAA
RNA 2: UGGAGUGUGACAAUGGUGUUUG
DNA 1: GATCGTCGGACTGTAGAACTC
DNA 2: TTGGCACCCGAGAATTCCA
modifications: constant regions annealed to DNA blockers; guide miR-122 5' phosphate
B21: GTATCCCG (ssRNA)
RNA 1: GAGUUCUACAGUCCGACGAUCCCAACGUAUCCCGCACCUGGAAUUCUCGGGUGCCAA
RNA 2: UGGAGUGUGACAAUGGUGUUUG
DNA 1: GATCGTCGGACTGTAGAACTC
DNA 2: TTGGCACCCGAGAATTCCA
modifications: constant regions annealed to DNA blockers; guide miR-122 5' phosphate
B22: GTGTCCTG (ssRNA)
RNA 1: GAGUUCUACAGUCCGACGAUCCCAACGUGUCCUGCACCUGGAAUUCUCGGGUGCCAA
RNA 2: UGGAGUGUGACAAUGGUGUUUG
DNA 1: GATCGTCGGACTGTAGAACTC
DNA 2: TTGGCACCCGAGAATTCCA
modifications: constant regions annealed to DNA blockers; guide miR-122 5' phosphate
B23: GCATCCTG (ssRNA)
RNA 1: GAGUUCUACAGUCCGACGAUCCCAACGCAUCCUGCACCUGGAAUUCUCGGGUGCCAA
RNA 2: UGGAGUGUGACAAUGGUGUUUG
DNA 1: GATCGTCGGACTGTAGAACTC
DNA 2: TTGGCACCCGAGAATTCCA
modifications: constant regions annealed to DNA blockers; guide miR-122 5' phosphate

The binders below were run against AGO2 L192P (Homo sapiens, UniProt Q9UKV8 1-859, L192P;S387D;S824A;S828D;S831D;S834A) (assay: RNA Bind-n-Seq (nitrocellulose filter binding and sequencing); miR-122 guide loaded in AGO2; 60 min incubation; 30 mM Tris pH 8.0, 100 mM potassium acetate, 2 mM magnesium acetate, 0.5 mM TCEP, 0.005% NP-40, 0.01 mg/ml yeast tRNA; 3 nM AGO2-miR-122, 100 nM RNA library; 60; high values mean tight binding). Conditions: protein: recombinant; tags: His6 (N-terminal, pFastBac HTA).
Summary of the method: (§1)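 Fold enrichment is each target's read fraction divided by its read fraction in the input library. Sf9 insect cells expressed His-tagged AGO2 from baculovirus; the protein was loaded with a synthetic guide RNA and purified by Ni-NTA and a biotinylated capture oligo. The bound RNA was extracted, reverse-transcribed, barcode-amplified and sequenced on Illumina.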

Sequence of AGO2 L192P (Q9UKV8 whole entry L192P/S387D/S824A/S828D/S831D/S834A): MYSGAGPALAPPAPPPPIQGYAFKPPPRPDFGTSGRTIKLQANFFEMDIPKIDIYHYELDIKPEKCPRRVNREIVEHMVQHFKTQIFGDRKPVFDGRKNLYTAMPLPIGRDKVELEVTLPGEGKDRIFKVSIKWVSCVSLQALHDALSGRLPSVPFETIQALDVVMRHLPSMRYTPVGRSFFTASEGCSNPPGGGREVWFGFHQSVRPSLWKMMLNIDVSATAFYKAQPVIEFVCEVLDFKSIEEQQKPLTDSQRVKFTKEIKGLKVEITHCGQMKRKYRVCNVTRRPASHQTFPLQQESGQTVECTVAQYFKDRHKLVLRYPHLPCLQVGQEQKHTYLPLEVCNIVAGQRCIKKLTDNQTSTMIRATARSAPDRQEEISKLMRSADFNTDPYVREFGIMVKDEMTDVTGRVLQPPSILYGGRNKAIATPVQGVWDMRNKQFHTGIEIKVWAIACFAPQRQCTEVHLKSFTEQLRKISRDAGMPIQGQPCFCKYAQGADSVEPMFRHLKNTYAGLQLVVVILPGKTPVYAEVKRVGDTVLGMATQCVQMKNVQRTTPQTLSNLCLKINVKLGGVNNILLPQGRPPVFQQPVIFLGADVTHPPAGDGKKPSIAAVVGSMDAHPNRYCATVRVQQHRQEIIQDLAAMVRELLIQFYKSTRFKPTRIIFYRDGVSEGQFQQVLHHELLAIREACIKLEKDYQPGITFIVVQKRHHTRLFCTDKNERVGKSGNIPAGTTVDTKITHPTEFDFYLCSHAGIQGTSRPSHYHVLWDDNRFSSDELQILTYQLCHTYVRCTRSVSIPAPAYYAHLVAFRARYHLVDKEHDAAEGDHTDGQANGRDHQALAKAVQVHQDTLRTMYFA

| Binder | binding signal |
| --- | --- |
| B1 | 0.468 fold enrichment over input |
| B2 | 0.335 fold enrichment over input |
| B3 | 0.348 fold enrichment over input |
| B4 | 0.425 fold enrichment over input |
| B5 | 0.436 fold enrichment over input |
| B6 | 0.354 fold enrichment over input |
| B7 | 0.395 fold enrichment over input |
| B8 | 0.469 fold enrichment over input |
| B9 | 0.337 fold enrichment over input |
| B10 | 0.408 fold enrichment over input |
| B11 | 0.348 fold enrichment over input |
| B12 | 0.347 fold enrichment over input |
| B13 | 0.391 fold enrichment over input |
| B14 | 0.349 fold enrichment over input |
| B15 | 0.369 fold enrichment over input |
| B16 | 0.345 fold enrichment over input |
| B17 | 0.352 fold enrichment over input |
| B18 | 0.362 fold enrichment over input |
| B19 | 0.377 fold enrichment over input |
| B20 | 0.357 fold enrichment over input |
| B21 | 0.354 fold enrichment over input |
| B22 | 0.335 fold enrichment over input |
| B23 | 0.336 fold enrichment over input |

The binders below were run against AGO2 A367P (Homo sapiens, UniProt Q9UKV8 1-859, A367P;S387D;S824A;S828D;S831D;S834A) in the same assay as above. Conditions: protein: recombinant; tags: His6 (N-terminal, pFastBac HTA).
Summary of the method: as §1

Sequence of AGO2 A367P (Q9UKV8 whole entry A367P/S387D/S824A/S828D/S831D/S834A): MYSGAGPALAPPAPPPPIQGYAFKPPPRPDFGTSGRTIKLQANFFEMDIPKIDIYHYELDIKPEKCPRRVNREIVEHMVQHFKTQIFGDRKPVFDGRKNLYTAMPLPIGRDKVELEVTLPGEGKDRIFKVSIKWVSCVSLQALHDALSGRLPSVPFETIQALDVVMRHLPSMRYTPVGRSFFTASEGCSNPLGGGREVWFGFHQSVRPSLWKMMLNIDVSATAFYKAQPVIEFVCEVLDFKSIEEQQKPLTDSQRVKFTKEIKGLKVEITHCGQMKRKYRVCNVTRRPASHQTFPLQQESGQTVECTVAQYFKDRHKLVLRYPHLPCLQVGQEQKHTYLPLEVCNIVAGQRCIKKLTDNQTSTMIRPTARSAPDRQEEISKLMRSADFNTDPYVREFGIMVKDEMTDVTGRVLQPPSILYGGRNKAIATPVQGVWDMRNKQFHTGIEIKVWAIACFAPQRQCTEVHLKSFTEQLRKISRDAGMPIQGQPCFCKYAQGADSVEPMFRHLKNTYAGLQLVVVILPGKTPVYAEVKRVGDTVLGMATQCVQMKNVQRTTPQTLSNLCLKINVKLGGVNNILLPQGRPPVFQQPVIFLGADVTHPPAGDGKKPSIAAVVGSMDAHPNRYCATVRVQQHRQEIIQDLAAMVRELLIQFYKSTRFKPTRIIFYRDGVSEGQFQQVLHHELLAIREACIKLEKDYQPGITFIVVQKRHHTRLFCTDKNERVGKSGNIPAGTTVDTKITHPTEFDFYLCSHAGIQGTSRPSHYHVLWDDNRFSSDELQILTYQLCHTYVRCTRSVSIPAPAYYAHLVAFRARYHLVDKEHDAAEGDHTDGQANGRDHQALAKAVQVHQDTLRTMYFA

| Binder | binding signal |
| --- | --- |
| B1 | 0.195 fold enrichment over input |
| B3 | 0.147 fold enrichment over input |
| B4 | 0.161 fold enrichment over input |
| B5 | 0.171 fold enrichment over input |
| B6 | 0.148 fold enrichment over input |
| B7 | 0.141 fold enrichment over input |
| B8 | 0.206 fold enrichment over input |
| B9 | 0.123 fold enrichment over input |
| B10 | 0.144 fold enrichment over input |
| B11 | 0.135 fold enrichment over input |
| B12 | 0.134 fold enrichment over input |
| B13 | 0.155 fold enrichment over input |
| B15 | 0.149 fold enrichment over input |
| B16 | 0.138 fold enrichment over input |
| B17 | 0.132 fold enrichment over input |
| B18 | 0.136 fold enrichment over input |
| B19 | 0.137 fold enrichment over input |
| B20 | 0.128 fold enrichment over input |
| B21 | 0.122 fold enrichment over input |
| B22 | 0.124 fold enrichment over input |
| B23 | 0.13 fold enrichment over input |

These binders were tested against AGO2 T357M (Homo sapiens, UniProt Q9UKV8 1-859, T357M;S387D;S824A;S828D;S831D;S834A) in the same assay as above. Conditions: protein: recombinant; tags: His6 (N-terminal, pFastBac HTA).
Summary of the method: as §1

Sequence of AGO2 T357M (Q9UKV8 whole entry T357M/S387D/S824A/S828D/S831D/S834A): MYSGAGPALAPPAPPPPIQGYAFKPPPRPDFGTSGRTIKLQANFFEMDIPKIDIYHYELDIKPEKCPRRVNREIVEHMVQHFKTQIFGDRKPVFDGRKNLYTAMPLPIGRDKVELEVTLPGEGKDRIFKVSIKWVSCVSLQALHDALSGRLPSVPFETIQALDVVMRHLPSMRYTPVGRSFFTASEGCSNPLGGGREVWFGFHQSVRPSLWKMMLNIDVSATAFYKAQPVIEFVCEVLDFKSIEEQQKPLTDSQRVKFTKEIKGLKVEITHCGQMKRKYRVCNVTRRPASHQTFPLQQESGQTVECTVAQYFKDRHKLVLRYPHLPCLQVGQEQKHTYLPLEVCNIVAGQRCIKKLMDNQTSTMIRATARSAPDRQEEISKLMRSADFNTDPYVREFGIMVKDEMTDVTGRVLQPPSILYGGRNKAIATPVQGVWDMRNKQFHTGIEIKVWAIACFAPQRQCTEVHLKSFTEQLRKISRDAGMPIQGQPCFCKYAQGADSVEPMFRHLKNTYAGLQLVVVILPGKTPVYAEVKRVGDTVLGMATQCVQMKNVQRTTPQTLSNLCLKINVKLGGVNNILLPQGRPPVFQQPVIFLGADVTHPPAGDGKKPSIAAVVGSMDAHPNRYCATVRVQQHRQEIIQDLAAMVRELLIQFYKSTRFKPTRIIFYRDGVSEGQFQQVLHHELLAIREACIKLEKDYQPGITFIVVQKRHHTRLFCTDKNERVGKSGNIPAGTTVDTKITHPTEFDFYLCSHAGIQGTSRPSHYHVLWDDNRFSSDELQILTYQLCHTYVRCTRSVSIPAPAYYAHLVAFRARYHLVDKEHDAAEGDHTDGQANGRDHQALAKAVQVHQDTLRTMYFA

| Binder | binding signal |
| --- | --- |
| B1 | 0.588 fold enrichment over input |
| B2 | 0.422 fold enrichment over input |
| B3 | 0.471 fold enrichment over input |
| B4 | 0.581 fold enrichment over input |
| B5 | 0.548 fold enrichment over input |
| B6 | 0.531 fold enrichment over input |
| B7 | 0.547 fold enrichment over input |
| B8 | 0.606 fold enrichment over input |
| B9 | 0.449 fold enrichment over input |
| B10 | 0.544 fold enrichment over input |
| B11 | 0.496 fold enrichment over input |
| B12 | 0.37 fold enrichment over input |
| B13 | 0.524 fold enrichment over input |
| B14 | 0.475 fold enrichment over input |
| B15 | 0.584 fold enrichment over input |
| B16 | 0.498 fold enrichment over input |
| B17 | 0.47 fold enrichment over input |
| B18 | 0.536 fold enrichment over input |
| B19 | 0.463 fold enrichment over input |
| B20 | 0.449 fold enrichment over input |
| B21 | 0.399 fold enrichment over input |
| B22 | 0.452 fold enrichment over input |
| B23 | 0.437 fold enrichment over input |

Each binder was assayed against AGO2 F182del (Homo sapiens, UniProt Q9UKV8 1-859, S387D;S824A;S828D;S831D;S834A;del182-182) in the same assay as above. Conditions: protein: recombinant; tags: His6 (N-terminal, pFastBac HTA).
Summary of the method: as §1

Sequence of AGO2 F182del (Q9UKV8 other isoform, or with tags, fused parts or gaps S387D;S824A;S828D;S831D;S834A;del182-182): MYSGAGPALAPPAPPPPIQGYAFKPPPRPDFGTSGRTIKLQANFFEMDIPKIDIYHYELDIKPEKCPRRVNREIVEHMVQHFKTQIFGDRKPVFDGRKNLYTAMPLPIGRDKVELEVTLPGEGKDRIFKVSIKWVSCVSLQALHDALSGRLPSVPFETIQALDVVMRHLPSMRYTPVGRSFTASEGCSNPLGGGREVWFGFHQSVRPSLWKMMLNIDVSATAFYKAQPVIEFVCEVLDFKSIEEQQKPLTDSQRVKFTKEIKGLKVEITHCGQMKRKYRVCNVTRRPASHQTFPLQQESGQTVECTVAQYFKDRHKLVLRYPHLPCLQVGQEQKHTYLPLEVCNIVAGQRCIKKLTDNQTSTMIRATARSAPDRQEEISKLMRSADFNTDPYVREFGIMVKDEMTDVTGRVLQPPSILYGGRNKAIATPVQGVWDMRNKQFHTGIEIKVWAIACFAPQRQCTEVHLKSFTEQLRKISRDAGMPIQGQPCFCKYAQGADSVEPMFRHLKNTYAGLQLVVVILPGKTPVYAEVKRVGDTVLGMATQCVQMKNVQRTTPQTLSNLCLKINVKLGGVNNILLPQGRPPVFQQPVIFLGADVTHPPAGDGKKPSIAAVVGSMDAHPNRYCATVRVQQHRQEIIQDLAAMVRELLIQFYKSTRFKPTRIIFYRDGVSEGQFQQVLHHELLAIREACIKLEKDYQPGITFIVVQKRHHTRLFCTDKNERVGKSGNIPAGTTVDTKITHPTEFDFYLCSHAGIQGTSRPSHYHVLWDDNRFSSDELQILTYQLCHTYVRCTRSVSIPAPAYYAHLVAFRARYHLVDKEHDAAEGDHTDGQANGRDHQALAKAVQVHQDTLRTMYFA

| Binder | binding signal |
| --- | --- |
| B1 | 0.135 fold enrichment over input |
| B8 | 0.182 fold enrichment over input |
